Shown are actives, neighbours in structure and some others; about 10% of the full set was active somewhere.
JMJD2A Tudor = JMJD2A Tudor domain (human) inhibition; O75164; AlphaScreen JMJD2A-Tudor / H3K4me3 peptide binding; Potency, µM (titrated, usually from 114 µM), most hits filed as inhibitors; 4.4% of 390,000 active; AID 504339; further: nearly all actives have a fitted effect of over 50% in size
Target sequence (O75164 whole entry, looked up, the tested form may be a part): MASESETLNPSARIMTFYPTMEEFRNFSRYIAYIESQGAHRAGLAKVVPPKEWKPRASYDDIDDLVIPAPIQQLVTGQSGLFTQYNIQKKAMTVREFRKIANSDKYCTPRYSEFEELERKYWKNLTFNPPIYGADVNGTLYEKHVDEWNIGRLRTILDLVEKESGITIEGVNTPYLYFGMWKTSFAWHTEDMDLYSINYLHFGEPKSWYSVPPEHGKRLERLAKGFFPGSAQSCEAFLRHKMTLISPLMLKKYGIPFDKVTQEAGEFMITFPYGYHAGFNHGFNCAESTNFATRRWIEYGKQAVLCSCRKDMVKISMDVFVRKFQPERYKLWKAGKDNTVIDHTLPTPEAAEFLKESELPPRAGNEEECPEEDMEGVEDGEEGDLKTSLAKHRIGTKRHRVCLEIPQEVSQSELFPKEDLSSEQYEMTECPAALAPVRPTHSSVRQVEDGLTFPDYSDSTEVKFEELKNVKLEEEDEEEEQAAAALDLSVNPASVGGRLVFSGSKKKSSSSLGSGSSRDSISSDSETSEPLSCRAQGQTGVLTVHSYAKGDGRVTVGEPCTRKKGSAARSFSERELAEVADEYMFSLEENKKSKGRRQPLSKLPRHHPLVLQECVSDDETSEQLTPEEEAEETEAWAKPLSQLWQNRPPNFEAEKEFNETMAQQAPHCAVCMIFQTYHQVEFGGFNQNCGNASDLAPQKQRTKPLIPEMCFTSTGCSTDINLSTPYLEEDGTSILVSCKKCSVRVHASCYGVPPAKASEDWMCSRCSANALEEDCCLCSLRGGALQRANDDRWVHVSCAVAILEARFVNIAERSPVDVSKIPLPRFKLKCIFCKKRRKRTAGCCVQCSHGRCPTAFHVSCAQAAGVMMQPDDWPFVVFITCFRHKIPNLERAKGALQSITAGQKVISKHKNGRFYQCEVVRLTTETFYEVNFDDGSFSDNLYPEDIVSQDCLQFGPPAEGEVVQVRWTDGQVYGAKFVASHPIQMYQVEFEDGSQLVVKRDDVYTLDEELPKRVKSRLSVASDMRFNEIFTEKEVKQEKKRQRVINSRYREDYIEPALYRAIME
G9a block = inhibitors of human histone lysine methyltransferase G9a; Q96KQ7; G9a H3K9 monomethylation, AlphaScreen, 2 h; Potency, µM (series often up to 102 µM), actives largely listed as inhibitors; 8.8% of 350,000 active; further: nearly all actives have a fitted effect of over 75% in size
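Methyltransferase reactions run at room temperature for 2 h (20 nM enzyme, 500 nM biotin-H3K9 peptide, 20 uM SAM) after a 15 min compound preincubation; product detected by AlphaScreen beads and anti-H3K9me1 antibody.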
HP1b binding inh = inhibitors of HP1-beta chromodomain binding to methylated histone tails. P83916. AlphaScreen HP1-beta / biotin-H3K9me3 peptide binding. Potency, µM (series often up to 114 µM), most hits filed as inhibitors. 0.56% of 390,000 active; further: nearly all actives have a fitted effect of over 70% in size
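Compound inhibition of the preformed complex between 50 nM HP1-beta and 50 nM biotinylated H3K9me3 peptide was read by AlphaScreen. Buffer was PBS pH 7.4 with 0.01% Tween-20. Incubations ran 30 min at room temperature, with 10 ug/mL donor/acceptor beads.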
BAZ2B block = BAZ2B (human) inhibition. AlphaScreen BAZ2B-H3K14Ac peptide displacement. 4.4% of 360,000 active. AID 504333. Potency, µM (top dose mostly 114 µM), hits mostly inhibitors. Q9UIF8; further: nearly all actives have a fitted effect of over 60% in size
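BAZ2B (50 nM) with biotin-H3(5-23)K14Ac peptide (50 nM) in PBS pH 7.4, 0.01% Tween-20, preformed 30 min, then compound 30 min at room temperature; top concentration 110uM. AlphaScreen streptavidin donor/nickel chelate acceptor beads (10 ug/mL final), 20 min dark, signal read.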
GLS inh = blocks human kidney-isoform glutaminase activity. O94925. GLS enzymatic activity, qHTS titration. Potency, µM (top dose mostly 45.5 µM), most hits filed as inhibitors. 0.21% of 410,000 active
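Enzyme dispensed in phosphate buffer (45 mM, pH 8.2, 0.02% Tween-20), compounds pinned in, then 1 mM L-glutamine solution and the glutamate oxidase–HRP–Amplex Red mix added; fluorescence read immediately and again after 30 min at room temperature.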
Of the large screens only hits and unclear results are named; the others gave an inactive call. The call rests on the fitted dose curve; in most records, active means well fitted curve in the direction sought with a large enough effect; inconclusive means small, poorly fitted or top-dose-only effect, or another doubt; inactive means no such curve, though single readings can be large; an effect the other way counts as inactive or inconclusive.

COc1ccc(-c2cnc(C)o2)cc1S(=O)(=O)Nc1ccc(F)cc1F	BAZ2B block inconclusive
N#Cc1c(-c2ccco2)cc(C2CC2)nc1N	G9a block 14µM
COc1ccc(C(c2nnnn2Cc2ccccc2)N2CCN(c3nc4ccccc4s3)CC2)cc1OC (stereo unspecified)	JMJD2A Tudor 79µM, G9a block 20µM
Cc1cccc(N(CC(=O)N(C)Cc2ccccc2)S(=O)(=O)c2ccccc2)c1C	none
CCOc1ccc(NC(=O)NCCCN2CCN(c3ccc(OC)cc3)CC2)cc1	JMJD2A Tudor inconclusive, G9a block inconclusive
COc1ccccc1C(=O)NCc1ccccc1	none
Cc1ccc(CNC(=O)c2ccc3c(c2)CCN3S(=O)(=O)c2ccc(Br)cc2)cc1	none
Cc1cccc2sc(N(CCCN(C)C)C(=O)c3nc4ccccc4s3)nc12	G9a block 10µM
Cc1ccc(C(=O)NCCc2ccc(S(N)(=O)=O)cc2)cc1-n1cnc2cccnc21	G9a block inconclusive
NS(=O)(=O)c1ccc(NC(=O)CSc2n[nH]c(=O)n2Cc2ccccc2)cc1	G9a block inconclusive
O=C(NCC(c1ccco1)N1CCc2ccccc21)c1c(F)cccc1F (stereo unspecified)	BAZ2B block inconclusive
O=C(NCc1ccccc1)c1ccc(CNS(=O)(=O)c2ccc(Br)cc2)cc1	none (no result: BAZ2B block)
Nn1c(SCc2cn3cc(Cl)ccc3n2)nnc1-c1ccncc1	G9a block 45µM
Cc1ccc(OCC(O)CN2CCOCC2)c(C)c1 (stereo unspecified)	JMJD2A Tudor 89µM, G9a block 89µM
COc1ccc(S(=O)(=O)Nc2ccc(O)c3ccccc23)cc1	JMJD2A Tudor 31.6µM, G9a block inconclusive, HP1b binding inh inconclusive, BAZ2B block 39.8µM
COc1ccc(CO/N=C/c2c(C)[nH]c(=O)[nH]c2=O)cc1	none
NS(=O)(=O)c1cccnc1Nc1cccc(C(F)(F)F)c1	none
COc1ccc(C(=O)NCCn2cc(SCc3ccc(C(F)(F)F)cc3)c3ccccc32)cc1OC	none
Cc1ccc(-c2nc3ccccc3n2C)o1	G9a block 12.6µM
Cc1c(C(=O)N2CCCC2)oc2c1-c1nn(CC(=O)NC(C)c3ccccc3)cc1CC2 (stereo unspecified)	JMJD2A Tudor inconclusive, BAZ2B block inconclusive
Cc1cc(Br)ccc1NC(=O)c1sc2nc3n(c(=O)c2c1C)CCCC3	JMJD2A Tudor 79µM, G9a block 13µM, BAZ2B block 18µM
O=C(O)Cc1sc(Nc2ccc(Cl)cc2)nc1-c1cccs1	G9a block inconclusive, BAZ2B block inconclusive, GLS inh inconclusive
CCOC(=O)[C@H]1[C@H]2COc3ccc(Br)cc3[C@@H]2N2C(=O)CN(Cc3ccco3)C(=O)[C@@]12C	JMJD2A Tudor inconclusive, BAZ2B block 50µM
Clc1ccc(OCCOCCNCc2ccccc2)cc1Cl	JMJD2A Tudor 25µM, BAZ2B block inconclusive (no result: G9a block)
CC(C)NC(=S)NC(=O)c1ccc(-c2ccccc2)cc1	G9a block 39.8µM
C=CCn1c(SCC(=O)c2ccc(Br)cc2)nnc1C(CC(C)C)NC(=O)c1cccs1 (stereo unspecified)	G9a block 50µM
COC(=O)c1ccc(CSc2nnc3n(Cc4ccccc4OC)c(=O)c4ccccc4n23)o1	G9a block 45µM
Cc1ccc(C(=O)N/C(=C\c2ccc(-c3ccccc3[N+](=O)[O-])o2)C(=O)NCCCN2CCOCC2)cc1	JMJD2A Tudor inconclusive, G9a block 45µM, BAZ2B block inconclusive
CN(C)c1ccc(-c2nc3ccccc3n2C)cc1	G9a block inconclusive, BAZ2B block inconclusive
CC(C)(C)C(=O)[C@@H]1[C@@H]2C(=O)N(C3CCCCC3)C(=O)[C@@H]2[C@H]2c3ccccc3C=CN12	JMJD2A Tudor inconclusive, G9a block 10µM (no result: GLS inh)
COCCn1c(SCC(=O)NCC2CCCO2)nc2c(c1=O)SCC2 (stereo unspecified)	JMJD2A Tudor 89.1µM
N#CC1=C(N)NC(SCc2ccccc2)=C(C#N)C12CCCC2	JMJD2A Tudor inconclusive, G9a block 79µM
Cc1[nH]c2ccccc2c1C(c1ccncc1)N1CCN(c2ccc(F)cc2)CC1 (stereo unspecified)	JMJD2A Tudor inconclusive, G9a block inconclusive, BAZ2B block inconclusive
O=S(=O)(Nc1ccc2c(c1)OCO2)c1ccccc1	G9a block 14.1µM
CC1(C(=O)NCc2cccs2)Cc2c(-c3ccc4c(c3)OCO4)ccnc2O1 (stereo unspecified)	none (no result: JMJD2A Tudor, G9a block, HP1b binding inh, BAZ2B block)
Cc1cc(/C=N/n2cnnc2)c(C)n1-c1cccc(Cl)c1	BAZ2B block inconclusive
CCOC(=O)Cc1c(-c2cccc(Br)c2)nc2c3ccccc3ccn12	none (no result: JMJD2A Tudor, G9a block, HP1b binding inh, BAZ2B block)
c1cc2c3c(cccc3c1)NN=N2	JMJD2A Tudor inconclusive, HP1b binding inh inconclusive (no result: G9a block, BAZ2B block)
O=C(O)Cc1ccc(NC(=O)CCN2C(=O)c3ccc([N+](=O)[O-])cc3C2=O)cc1	none
COc1cc(NC(=O)c2ccc(Cl)cc2)c(OC)cc1NC(=O)CN1CCCCC1	G9a block 50µM, HP1b binding inh inconclusive, BAZ2B block 40µM
COc1ccc(S(=O)(=O)N2CCCCC2)cc1NC(=O)c1cncc(Br)c1	none
NC(N)=[N+]1CCc2ccccc2C1	G9a block 3.2µM (no result: JMJD2A Tudor, HP1b binding inh, BAZ2B block, GLS inh)
COc1ccc2c(c1)CC(C(=O)NCCN1CCN(c3cccc(Cl)c3)CC1)CO2 (stereo unspecified)	JMJD2A Tudor inconclusive, G9a block inconclusive, BAZ2B block inconclusive
CC(C(=O)N(C)Cc1cccc(F)c1)N1CCN(S(=O)(=O)c2ccc3c(c2)OCCCO3)CC1 (stereo unspecified)	G9a block 40µM
CC1CC(C)(C)NC(=S)N1CCC(=O)NCCc1ccc(Cl)cc1 (stereo unspecified)	G9a block 50µM
CC(C)NS(=O)(=O)c1ccc(CCC(=O)Nc2cc(Cl)ccc2Oc2ccccc2)cc1	none
COc1cccc(/C=N/Nc2cc(-n3nc(C)cc3-c3ccccc3)ncn2)c1O	none
Cc1nnc(Nc2ccc(C(=O)O)cc2)[nH]c1=O	none
c1cnc2c(OCc3cn4cccnc4n3)cccc2c1	JMJD2A Tudor inconclusive, G9a block 3.2µM, BAZ2B block inconclusive
O=C(NCc1ccccc1)C(=O)NCC(c1cccnc1)N1CCN(c2ccccc2)CC1 (stereo unspecified)	none
O=C(CSc1nc2sc3c(c2c(=O)n1-c1ccccc1)CCCC3)N/N=C/c1ccc(C(=O)O)cc1	JMJD2A Tudor 79.4µM, HP1b binding inh 79.4µM
Cc1nc2ccc(NC(=O)c3cc(Cl)ccn3)cc2s1	G9a block 44.7µM, BAZ2B block 79.4µM
Cc1ccnn1C(C)C(=O)O (stereo unspecified)	G9a block 50µM
COc1ccc(S(=O)(=O)N(C(=O)c2ccncc2)c2ccc(OC(=O)c3ccncc3)cc2)cc1	G9a block 35µM
COc1ccccc1CN(C)CC(=O)Nc1cccc2ccccc12	G9a block 50µM
CC(C)N1C(=O)/C(=C\c2nc3ccccc3c(=O)n2-c2ccccc2)c2ccccc21	JMJD2A Tudor 35µM, G9a block inconclusive, HP1b binding inh inconclusive, BAZ2B block 10µM
CCOc1cc2c(cc1C=O)OC(C)C2 (stereo unspecified)	none

Screening data from PubChem BioAssay.
